Test results published in PubChem BioAssay (NCI).
The panel holds about 83,000 compounds, 20% with a hit somewhere; the sample as a whole holds those more often.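 In brief: 96-well plates, 48 h treatment, single concentration, percent growth endpoint.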 A number with no mark means an inactive call. Activity calls are given as the source filed them. Rule for the calls: active = growth percent below 10; inactive = the rest.

test system: HL-60(TB) leukemia; test: NCI-60 one-dose screen, 48 h (100 = growth as untreated, 0 = no growth, -100 = all killed); settings: 10 µM unless noted

Row | SMILES | growth
1 | Cc1noc2c(Cc3ccccc3)nn(CC(=O)N/N=C/c3ccc(Cl)cc3)c(=O)c12 | 103%
2 | O=C(NO)c1ccc(Cn2ccc3c(NCc4ccccc4)ncnc32)cc1 | -16% (active)
3 | O=C1Nc2cc(-c3ccc(NC(=O)c4cccs4)cc3)ccc2/C1=C/c1ccc[nH]1 | 90.9%
4 | O=C(CSc1nc2ccccc2c(=O)[nH]1)Nc1ccccc1C(=O)O | 103%
5 | COc1ccc(-c2nc3ccccc3n2CC(=O)N=Nc2c(O)[nH]c3ccc(OC)cc23)cc1 | 37.6%
6 | Nc1n[nH]c2cccc(C#Cc3cccc(NC(=O)Nc4cc(C(F)(F)F)cc(C(F)(F)F)c4)c3)c12 | -9.4% (active)
7 | O=C(N=Nc1c(O)[nH]c2ccc(Cl)cc12)c1ccc2nc(-c3ccccc3)[nH]c2c1 | 72.5%
8 | CN(CCO)c1oc(-c2ccccc2)nc1[P+](c1ccccc1)(c1ccccc1)c1ccccc1 | -33.1% (active)
9 | COc1cc(/C=C/C(=O)c2cnn(-c3cc(=O)[nH]c4ccccc34)c2C)cc(OC)c1OC | 0.36% (active)
10 | O=CNc1cccc(-n2cnc3cc(-c4ccc(O)cc4)ccc32)c1 | 8.14% (active)
11 | CCCCCCn1c(O)c(N=Nc2nc(-c3cc4ccccc4oc3=O)cs2)c2ccccc21 | 87.8%
12 | CCC(C)(C)c1ccc(OCCCCCCN2CCN(c3ccncc3)CC2)cc1 | -62.2% (active)
13 | CC(C)c1ccc(C(=O)Nc2sc3c(c2C(N)=O)CCC(=O)C3=O)cc1 | 96.9%
14 | CC(=O)Nc1cccc(-c2nc3cc(-c4ccc(O)cc4)ccc3n2C)c1 | 20.7%
15 | CCCSc1nc(Nc2ccc(S(N)(=O)=O)cc2)c(C#N)c(-c2cc(OC)c(OC)c(OC)c2)n1 | -40.3% (active)
16 | CN1CCc2c(sc3ncnc(N/N=C/c4cn(-c5ccccc5)nc4-c4ccc(Br)cc4)c23)C1 | -4.94% (active)
17 | COC1=C[C@]23CCC(=O)N2CCc2cc4c(cc2[C@@H]3[C@@H]1OC(=O)[C@H](C)O)OCO4 | -28.6% (active)
18 | Cn1cc(-c2cc(N)n3nc(-c4cn(C)c5ncccc45)cc3n2)c2cccnc21 | 39.2%
19 | Cc1cccc(-c2ccccc2Oc2ccc3nnc(Cl)n3n2)c1 | 108%
20 | COc1ccc(NC(=O)N/N=C/c2c[nH]c3ccccc23)cc1 | 1.79% (active)
21 | Nc1nc(-c2ccccc2)cs1 | 18.9%
22 | COc1ccc2[nH]cc(-c3nc(N)nnc3-c3cn(C)c4ncccc34)c2c1 | 15.1%
23 | N#CC1=C(c2ccco2)Nc2c(c(-c3ccccc3)nn2-c2ccccc2)C12C(=O)Nc1ccc(Br)cc12 (configuration not stated) | 51.1%
24 | C=CCSc1nnc(-c2ccc(-c3nc4ccc(Cl)cc4[nH]3)cc2)o1 | 29.8%
25 | C#CCOc1cc(N(CC)CC)ccc1C(C(=O)NC(C)(C)C)N(C(=O)C1CCc2cc(F)ccc2O1)c1ccc(F)c(Cl)c1 (configuration not stated) | 27.2%
26 | CN(C)c1nc(NCCNS(=O)(=O)c2ccc(C3=Nc4c(N)nc(N)nc4NC(c4ccccc4)C3)cc2)nc(Nc2ccc(F)cc2)n1 (configuration not stated) | -6.76% (active)
27 | COc1ccc(Cc2nn(CC(=O)N/N=C/c3ccc(Br)cc3)c(=O)c3c(C)noc23)cc1 | 91.2%
